Laboratory results taken from ChEMBL document CHEMBL3988442, “University of Dundee, Small-Polar-MMV Screening Library” (2021).
About 13,000 (27%) of roughly 48,000 compounds showed an effect of 50% or more. Some of the results follow.

Tested on: Wolbachia pipientis
Assay: Anti-Wolbachia Cell-Based Screen
Format: functional
Design: scale not given: in the data most compounds retested in dose-response had high values
Conditions: 5 µM

Compound | Percent Effect [%]
CN(C)c1ccc(NC(=O)N2CCCC2c2ccsc2)cn1 (stereo not given) | 11.58
COc1ncccc1CN1C[C@H]2CCN(c3ccc(C)nn3)C[C@H]2C1.O=C(O)C(F)(F)F | 107.5
O=C(NCc1ccccn1)[C@]12COC[C@H]1CN(Cc1cccnc1)C2.O=C(O)C(F)(F)F.O=C(O)C(F)(F)F.O=C(O)C(F)(F)F | 99.25
CCS(=O)(=O)N1CCCC2(CCCN2C(=O)c2cscn2)C1 (stereo not given) | -8.968
Cc1nc(CN2CCCC(NCc3c(C)nc4sccn34)C2)no1 (stereo not given) | -4.535
CS(=O)(=O)C1=C(O)C(=O)N(c2ccccc2)C1c1ccccc1 (stereo not given) | 110.5
CC(C)c1ccc(S(=O)(=O)NC2(CC(N)=O)CCC2)cc1 | -1.072
Cc1n[nH]c(CN2CCN(c3ncnc4scc(C)c34)CC2)c1Cl | -1.697
Cc1cccc(CN2CCCC3(CCN(CC4CCCO4)CC3)C2)n1.O=C(O)C(F)(F)F.O=C(O)C(F)(F)F (stereo not given) | 92.13
CN(Cc1ccc2nsnc2c1)CC1(O)CNCCOC1 (stereo not given) | -20.02
CSCC(=O)N1CCc2nc(C)nc(NCc3ccccc3)c2CC1 | -12.22
O=C(c1ccncc1)N1CCN(c2ccc(F)cc2Cl)CC1 | 2.697
CCS(=O)(=O)N(C)C1CCN(C(=O)c2cccc(Cl)c2)CC1 | -7.301
Cc1cccc(SC2CCN(Cc3nc(CC4CC4)no3)CC2)c1 | -16.83
Cc1nc(CN2CCCC(N(C)Cc3nc(CC(C)C)no3)C2)no1 (stereo not given) | -5.621
CC(CN(C)C)Nc1nc(O)cc(Cc2ccccc2F)n1 (stereo not given) | 94.63
O=C(O)C(F)(F)F.c1cnn(Cc2cn3c(n2)CN(Cc2nccs2)CC3)c1 | 25.66
COCCNC(=O)c1cc2c(nc1O)CC(c1cccs1)CC2=O (stereo not given) | 7.497
Cn1c(CN2CCOCC2)cc(=O)c(O)c1CN1CCOCC1 | 102.7
CCC(CC)NC(=O)Cn1cc(-c2ccccc2)cn1 | 106.4
COC(=O)C1CCN(C(=O)CN2CCN(c3cccc(C)c3)CC2)CC1 | -8.309
CN1C(=O)CO[C@H](c2ccc(NC(=O)c3cccc(F)c3)cc2)[C@H]1CO | 11.75
Cc1ccc(CN2C[C@H](OCC3CCN(C)CC3)[C@H]3COC[C@H]32)o1 | 110.9
CC(C1CCN(Cc2cnn(C)c2C2CC2)CC1)N(C)C (stereo not given) | -2.941
Cc1cccc(CN2C[C@@H]3CN(C4CCOCC4)C[C@@H]3C2=O)c1.O=C(O)C(F)(F)F | 2.907

Compound | Percent Effect [%]
Cc1cnn(CC2CN(CCS(=O)(=O)C(F)(F)F)CCO2)c1 (stereo not given) | -38.13
CCSC1=Nc2c(cnn2-c2ccc(Cl)cc2)C2=NCCCN12 | 119
Cc1cn(CC(=O)NC2CCN(S(C)(=O)=O)CC2)c2ccccc12 | -0.9919
O=C(C1CC1)N1CCC2(CC1)CNCc1ccccc12 | 1.154
O=C(CCn1cncn1)NCC1CCS(=O)(=O)C1 (stereo not given) | 0.07359
O=C(NCCc1cccnc1)c1nc2c(s1)CCCN2C(=O)C1CC1.O=C(O)C(F)(F)F | 99.18
Cc1ccc2cc(CN(C)Cc3ncc[nH]3)c(=O)[nH]c2c1 | -0.6566
CC(C)CC(NC(=O)C1=CCCC1)C(=O)N1CCC(CO)CC1 (stereo not given) | 0.4021
Cc1cnn(C2CN(CC(O)c3ccc4c(c3)OCCO4)C2)c1 (stereo not given) | -3.679
Cc1nnc(N2C[C@H](OCc3cccnc3)[C@H]3OCCC[C@H]32)s1.O=C(O)C(F)(F)F.O=C(O)C(F)(F)F | -2.334
COC(=O)CNC(=O)N1CCC2(CC1)CC(c1ccccc1)CN(C)C2 (stereo not given) | -8.809
CC(=O)N1CCO[C@@H]2CN(C(=O)c3ccccc3)CC[C@@H]2C1 | -4.476
CN(C)C[C@@H]1CN(C(=O)c2cc(F)ccc2F)C[C@@H]1CO | -6.942
COCC1COCCC12CCN(C(=O)CC1=CCCCC1)CC2 (stereo not given) | -25.41
O=C(C1CCOC1)N1CCc2ncnc(C3CC3)c2CC1 (stereo not given) | 2.623
CCc1ccc(C(COC)NC(=O)c2ccc(O)nc2)o1 (stereo not given) | -6.31
Nc1c(Cl)cnn1C1CCN(Cc2ccccc2)C1 (stereo not given) | -6.784
CCN(CC)C(=O)N1CCN(CCc2ccncc2)CC1 | 2.653
Cc1nn(C)c(N(C)C)c1CNC(C)COc1ccc(F)cc1 (stereo not given) | 102.4
Cc1nc(O)cc(CCNC(=O)CN2CCCCCC2)n1 | -0.8715
c1cc(-c2c[nH]c([C@@H]3COCCN3CC3CC3)n2)ccn1 | -6.01
OCC1CCCCN1Cc1nc(Cc2ccccc2)no1 (stereo not given) | 15.34
CS(=O)(=O)NCCn1ccc(-c2cccs2)n1 | -6.394
Cl.Cl.Cn1cc(CN2CCc3c(CNC(=O)C4CC4)cncc3C2)cn1 | -6.421
CC(CNC(=O)c1cccc(-n2cccn2)n1)Cn1ccnc1 (stereo not given) | -7.743

Compound | Percent Effect [%]
O=C(c1cccc(Cl)c1)N1CCCC(Nc2ccc(F)cc2)C1 (stereo not given) | -14.25
CCSc1ccc(NC(=O)N2CCCC2c2ccncc2)cn1 (stereo not given) | -0.7424
CC(NC(=O)NCCS(C)(=O)=O)c1ccc2c(c1)CCC(=O)N2 (stereo not given) | 98.04
CCc1nnc(CN(C)C[C@@H]2CCCN3CCCC[C@H]23)o1 | -11.52
CC(C)NCC1OCCc2cn(C)nc21.O=C(O)C(F)(F)F (stereo not given) | 25.68
Cc1nc(C)n(CC2CN(Cc3cccc4c3OCCO4)CCO2)n1 (stereo not given) | -0.04658
COC(=O)c1ccc(S(=O)(=O)NCC(O)c2sccc2C)cc1 (stereo not given) | 1.544
c1cc(-c2noc(-c3cc(C4CC4)on3)n2)cc(N2CCCCC2)n1 | -2.255
O=C(CSc1ccncc1)N1C[C@H]2CC[C@@H]1CN(Cc1cccnc1)C2 | 5.846
Cn1ccc(C2CCCCN2C(=O)c2cccc(Cn3cccn3)c2)n1 (stereo not given) | -10.23
FC(F)Oc1ccc(NCc2nc(C3CC3)no2)c(OC(F)F)c1 | 6.863
CCC1CN(CC(=O)N2CCN(C(C)=O)CC2)CCN1CCOC (stereo not given) | 107.2
O=C(c1ccc[nH]1)N1CCCn2c(nnc2Cn2cccn2)C1 | 88.61
O=C(c1ccsc1)N1CCc2c(CN3CCCC3)n[nH]c2C1 | -0.6462
O=C(O)C1(Oc2ccc(Cl)cc2)CCN(C2CCOCC2)CC1 | 109.8
Cc1cc(C)n(C2CCN(Cc3c(-c4cc(C)on4)nn(C)c3Cl)C2)n1 (stereo not given) | 0.03188
Cc1cnc(C2CCCN(C(=O)c3c[nH]c(=O)[nH]c3=O)C2)s1 (stereo not given) | 107.7
O=C(NCC(O)c1ccc(F)c(F)c1)c1ccccc1F (stereo not given) | -40.57
CC(C)NC(=O)CCC(=O)N1CCC(c2noc3cc(F)ccc23)CC1 | 90.62
CC(C)CN1CC2(CCN(C(=O)C3CNC(=O)N3)CC2)CC1=O (stereo not given) | -19.59
CN1CCCC(N(C)S(=O)(=O)c2cccc3ncccc23)C1 (stereo not given) | 142.2
Cc1cc(F)ccc1OC1(C(=O)O)CCN(Cc2cccnc2)CC1 | 3.989
Cn1cc(CNC2CCCN(Cc3noc(C4CC4)n3)C2)cn1 (stereo not given) | -8.767
O=C(COc1ccccc1O)N1CCOC(C(F)(F)F)C1 (stereo not given) | 13.92
COC(=O)N1CCCCC1C(=O)N1CCN(c2ncccc2C)CC1 (stereo not given) | -6.544

Compound | Percent Effect [%]
COc1ccc(C(C(=O)O)N2CCC(O)(c3cccnc3)CC2)cc1Cl (stereo not given) | 2.828
Cn1cnc(CN2Cc3nccn3CC2c2ccccc2)c1 (stereo not given) | 137.8
CN(C(=O)C1CCCC1)C(c1cccc(F)c1)c1ccccn1 (stereo not given) | 96.46
CCCc1nc(CN2CCCC2Cn2cccn2)cs1 (stereo not given) | -10.42
C[C@H](c1ccc(F)cc1)n1c(C2CCN(C)CC2)n[nH]c1=O | -149.6
CCN1CC(=O)c2sc(NC(C)C)nc2C1 | 96.98
CN(C)[C@@H]1CO[C@H](CNC(=O)CC(C)(C)C)[C@H]1O | -5.201
CC(C)(C)Cc1noc2ncc(C(=O)N3CCC3)cc12 | -0.07347
OCc1ccc(-c2nccn2CCc2nc3c(s2)CCCC3)o1 | -5.43
O=C(NCc1ccccc1)N1CCC2(CC(=O)N(c3ccsc3)C2)C1 (stereo not given) | -8.501
CN1C[C@]2(CC[C@@H](C(=O)O)CC2)Oc2ccccc2C1=O | 130.9
CN(C)c1ccc(CN2C[C@H]3CC[C@@H]2CN(C2CCOCC2)C3)cn1 | 13.91
Cc1cnn(CC2CN(CC(=O)N(C)c3nccs3)CCO2)c1 (stereo not given) | 4.22
Cc1cc(C(C)(O)CNC(=O)CCOCC(C)C)c(C)o1 (stereo not given) | 51.29
CS(=O)(=O)N1CC[C@]2(O)CCN(c3ccnc(N)n3)C[C@@H]2C1 | -18.71
CN(C(=O)c1cccc(Cl)c1)C1CCN(c2ccccn2)CC1 | 127.4
c1cnn(CCN2CCOC(Cn3cccn3)C2)c1 (stereo not given) | 108.3
O=C(C1CCCC1)N1CCN(Cc2ccncc2)[C@@H]2CS(=O)(=O)C[C@@H]21 | -3.8
COc1cc(C(=O)NCCc2ccccc2OC)on1 | 0.865
Cc1ncncc1C(=O)N1CCCN(Cc2ncc(Cl)n2C)CC1 | 13.88
O=C(c1ccccc1)N1CC[C@H]2C[C@H](c3nnc(C4CC4)o3)O[C@@H]2C1 | 87.37
Cc1cc(C)nc(N2CC[C@@]3(O)CCN(S(=O)(=O)N(C)C)C[C@H]3C2)n1 | -0.4533
O=C([C@H]1CC[C@@H]2[C@@H](CCN2c2ncccn2)O1)N1CCCCO1 | 84.25
CC(=O)c1ccc(OCC(=O)c2cccn2C)cc1 | 104.8
CCc1nc(C2CCCN(C(=O)c3ccc4c(c3)nnn4C)C2)no1 (stereo not given) | 5.742
